# In PubChem BioAssay AID1159580 (chemical genetic matrix, 2015):
# Screen size: about 5,500 compounds; about 2,000 (36%) were called active. Inconclusive results (about 18%) are left out. The list shows a part of the results. Values without a mark were called inactive. Cut-off read from the data, not from the text of the source: active = normalized growth mostly below about 0.91 (no sharp cut-off); inconclusive = no clear call, values can overlap the other calls; inactive = mostly above about 0.92.
# Experiment: chemical genetic growth profiling, strain panel (AID 1159580);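 note: tested at 20 µM; growth read once vehicle control cultures reached saturation at 30 °C; 1 = growth at the plate median or of vehicle wells; lower values mean less growth of the strain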
# Details: growth OD
compound,measurement,setting,value
c1cc2c(cc1[C@H]1OC[C@H]3[C@@H]1CO[C@H]3c1ccc3c(c1)OCO3)OCO2,normalized growth,"S. cerevisiae deletion strains, locus YJR075W, strain HOC1, stronger effect = lower value",0.914
same,normalized growth,"S. cerevisiae deletion strains, locus YKL009W, strain mrt4, stronger effect = lower value",0.922
same,normalized growth,"S. cerevisiae deletion strains, locus YKL068W, stronger effect = lower value",0.929 (active)
same,normalized growth,"S. cerevisiae deletion strains, locus YKL085W, strain MDH1 (second series), stronger effect = lower value",0.915 (active)
same,normalized growth,"S. cerevisiae deletion strains, locus YKL085W, strain MDH1, stronger effect = lower value",0.915 (active)
same,normalized growth,"S. cerevisiae deletion strains, locus YKL160W, strain elf1, stronger effect = lower value",0.878 (active)
same,normalized growth,"S. cerevisiae deletion strains, locus YKL190W, strain CNB1, stronger effect = lower value",0.947
same,normalized growth,"S. cerevisiae deletion strains, locus YKR001C, strain vps1, stronger effect = lower value",0.683 (active)
same,normalized growth,"S. cerevisiae deletion strains, locus YKR026C, strain gcn3, stronger effect = lower value",0.916 (active)
same,normalized growth,"S. cerevisiae deletion strains, locus YKR091W, strain srl3, stronger effect = lower value",0.899 (active)
same,normalized growth,"S. cerevisiae deletion strains, locus YLL001W, strain dnm1, stronger effect = lower value",0.887 (active)
same,normalized growth,"S. cerevisiae deletion strains, locus YLL026W, stronger effect = lower value",0.922 (active)
same,normalized growth,"S. cerevisiae deletion strains, locus YLL041C, strain sdh2, stronger effect = lower value",0.926 (active)
same,normalized growth,"S. cerevisiae deletion strains, locus YLR027C, strain aat2, stronger effect = lower value",0.931
same,normalized growth,"S. cerevisiae deletion strains, locus YLR039C, strain RIC1, stronger effect = lower value",0.398 (active)
same,normalized growth,"S. cerevisiae deletion strains, locus YLR058C, strain SHM2, stronger effect = lower value",0.943
same,normalized growth,"S. cerevisiae deletion strains, locus YLR102C, strain apc9, stronger effect = lower value",0.923 (active)
same,normalized growth,"S. cerevisiae deletion strains, locus YLR113W, strain HOG1, stronger effect = lower value",0.865
same,normalized growth,"S. cerevisiae deletion strains, locus YLR221C, strain rsa3, stronger effect = lower value",0.886 (active)
same,normalized growth,"S. cerevisiae deletion strains, locus YLR258W, strain gsy2, stronger effect = lower value",0.914 (active)
same,normalized growth,"S. cerevisiae deletion strains, locus YLR262C, strain YPT6 (second series), stronger effect = lower value",0.455 (active)
same,normalized growth,"S. cerevisiae deletion strains, locus YLR262C, strain YPT6, stronger effect = lower value",0.415 (active)
same,normalized growth,"S. cerevisiae deletion strains, locus YLR268W, strain sec22, stronger effect = lower value",0.833 (active)
same,normalized growth,"S. cerevisiae deletion strains, locus YLR320W, strain mms22, stronger effect = lower value",0.732 (active)
same,normalized growth,"S. cerevisiae deletion strains, locus YLR330W, strain CHS5, stronger effect = lower value",0.816 (active)
same,normalized growth,"S. cerevisiae deletion strains, locus YLR342W, strain FKS1 (second series), stronger effect = lower value",0.77 (active)
same,normalized growth,"S. cerevisiae deletion strains, locus YLR342W, strain FKS1, stronger effect = lower value",0.9 (active)
same,normalized growth,"S. cerevisiae deletion strains, locus YLR357W, strain rsc2, stronger effect = lower value",0.951
same,normalized growth,"S. cerevisiae deletion strains, locus YLR370C, strain arc18, stronger effect = lower value",0.914
same,normalized growth,"S. cerevisiae deletion strains, locus YLR371W, strain rom2, stronger effect = lower value",0.912
same,normalized growth,"S. cerevisiae deletion strains, locus YLR384C, strain iki3, stronger effect = lower value",0.936
same,normalized growth,"S. cerevisiae deletion strains, locus YLR418C, strain cdc73, stronger effect = lower value",0.692 (active)
same,normalized growth,"S. cerevisiae deletion strains, locus YML016C, strain PPZ1, stronger effect = lower value",0.947
same,normalized growth,"S. cerevisiae deletion strains, locus YML032C, strain rad52, stronger effect = lower value",0.902 (active)
same,normalized growth,"S. cerevisiae deletion strains, locus YML120C, strain ndi1, stronger effect = lower value",0.897 (active)
same,normalized growth,"S. cerevisiae deletion strains, locus YML124C, strain tub3, stronger effect = lower value",0.902 (active)
same,normalized growth,"S. cerevisiae deletion strains, locus YMR058W, strain fet3, stronger effect = lower value",0.896 (active)
same,normalized growth,"S. cerevisiae deletion strains, locus YMR078C, strain ctf18, stronger effect = lower value",0.892 (active)
same,normalized growth,"S. cerevisiae deletion strains, locus YMR125W, strain sto1, stronger effect = lower value",0.826 (active)
same,normalized growth,"S. cerevisiae deletion strains, locus YMR129W, stronger effect = lower value",0.925
same,normalized growth,"S. cerevisiae deletion strains, locus YMR205C, strain PFK2, stronger effect = lower value",0.774 (active)
same,normalized growth,"S. cerevisiae deletion strains, locus YMR223W, strain ubp8, stronger effect = lower value",0.914
same,normalized growth,"S. cerevisiae deletion strains, locus YMR231W, strain pep5, stronger effect = lower value",0.934
same,normalized growth,"S. cerevisiae deletion strains, locus YMR307W, strain GAS1, stronger effect = lower value",0.9
same,normalized growth,"S. cerevisiae deletion strains, locus YNL067W, strain RPL9B, stronger effect = lower value",0.957
same,normalized growth,"S. cerevisiae deletion strains, locus YNL071W, strain lat1, stronger effect = lower value",0.614 (active)
same,normalized growth,"S. cerevisiae deletion strains, locus YNL128W, strain TEP1, stronger effect = lower value",1.01
same,normalized growth,"S. cerevisiae deletion strains, locus YNL153C, strain GIM3, stronger effect = lower value",0.822 (active)
same,normalized growth,"S. cerevisiae deletion strains, locus YNL183C, strain NPR1, stronger effect = lower value",0.925
same,normalized growth,"S. cerevisiae deletion strains, locus YNL209W, strain ssb2, stronger effect = lower value",0.958
same,normalized growth,"S. cerevisiae deletion strains, locus YNL233W, strain BNI4, stronger effect = lower value",0.882
same,normalized growth,"S. cerevisiae deletion strains, locus YNL248C, strain rpa49, stronger effect = lower value",0.948
same,normalized growth,"S. cerevisiae deletion strains, locus YNL250W, strain rad50, stronger effect = lower value",0.929
same,normalized growth,"S. cerevisiae deletion strains, locus YNL271C, strain bni1, stronger effect = lower value",0.932
same,normalized growth,"S. cerevisiae deletion strains, locus YNL298W, strain CLA4, stronger effect = lower value",0.922
same,normalized growth,"S. cerevisiae deletion strains, locus YNL307C, strain MCK1, stronger effect = lower value",0.797 (active)
same,normalized growth,"S. cerevisiae deletion strains, locus YNL322C, strain KRE1 (second series), stronger effect = lower value",0.907
same,normalized growth,"S. cerevisiae deletion strains, locus YNL322C, strain KRE1, stronger effect = lower value",0.94
same,normalized growth,"S. cerevisiae deletion strains, locus YNR049C, strain mso1, stronger effect = lower value",0.917 (active)
same,normalized growth,"S. cerevisiae deletion strains, locus YNR052C, strain pop2, stronger effect = lower value",0.899 (active)
same,normalized growth,"S. cerevisiae deletion strains, locus YOL012C, strain htz1",0.632
same,normalized growth,"S. cerevisiae deletion strains, locus YOL147C, strain pex11, stronger effect = lower value",0.914 (active)
same,normalized growth,"S. cerevisiae deletion strains, locus YOR001W, strain rrp6, stronger effect = lower value",0.945
same,normalized growth,"S. cerevisiae deletion strains, locus YOR061W, strain CKA2, stronger effect = lower value",0.948
same,normalized growth,"S. cerevisiae deletion strains, locus YOR069W, strain VPS5, stronger effect = lower value",0.962
same,normalized growth,"S. cerevisiae deletion strains, locus YOR070C, strain gyp1, stronger effect = lower value",0.908 (active)
same,normalized growth,"S. cerevisiae deletion strains, locus YOR080W, strain dia2, stronger effect = lower value",0.909 (active)
same,normalized growth,"S. cerevisiae deletion strains, locus YOR083W, strain WHI5, stronger effect = lower value",0.877 (active)
same,normalized growth,"S. cerevisiae deletion strains, locus YOR106W, strain vam3, stronger effect = lower value",0.908
same,normalized growth,"S. cerevisiae deletion strains, locus YOR136W, strain idh2, stronger effect = lower value",0.973
same,normalized growth,"S. cerevisiae deletion strains, locus YOR144C, strain elg1, stronger effect = lower value",0.907 (active)
same,normalized growth,"S. cerevisiae deletion strains, locus YOR184W, strain ser1, stronger effect = lower value",0.624 (active)
same,normalized growth,"S. cerevisiae deletion strains, locus YOR231W, strain MKK1, stronger effect = lower value",0.897
same,normalized growth,"S. cerevisiae deletion strains, locus YOR265W, strain rbl2, stronger effect = lower value",0.906 (active)
same,normalized growth,"S. cerevisiae deletion strains, locus YOR270C, strain vph1, stronger effect = lower value",0.639 (active)
same,normalized growth,"S. cerevisiae deletion strains, locus YOR290C, strain snf2, stronger effect = lower value",0.828 (active)
same,normalized growth,"S. cerevisiae deletion strains, locus YOR316C, strain cot1, stronger effect = lower value",0.912 (active)
same,normalized growth,"S. cerevisiae deletion strains, locus YPL051W, strain arl3, stronger effect = lower value",0.865 (active)
same,normalized growth,"S. cerevisiae deletion strains, locus YPL055C, strain LGE1, stronger effect = lower value",0.923
same,normalized growth,"S. cerevisiae deletion strains, locus YPL078C, strain atp4, stronger effect = lower value",0.863 (active)
same,normalized growth,"S. cerevisiae deletion strains, locus YPL106C, strain sse1, stronger effect = lower value",0.886
same,normalized growth,"S. cerevisiae deletion strains, locus YPL240C, strain hsp82, stronger effect = lower value",0.919 (active)
same,normalized growth,"S. cerevisiae deletion strains, locus YPL241C, strain CIN2, stronger effect = lower value",0.945
same,normalized growth,"S. cerevisiae deletion strains, locus YPL256C, strain CLN2, stronger effect = lower value",0.898
same,normalized growth,"S. cerevisiae deletion strains, locus YPR119W, strain clb2, stronger effect = lower value",0.914 (active)
same,normalized growth,"S. cerevisiae deletion strains, locus YPR141C, strain kar3, stronger effect = lower value",0.897 (active)
same,normalized growth,"S. cerevisiae deletion strains, locus YPR163C, strain tif3, stronger effect = lower value",0.866 (active)
same,normalized growth,"S. cerevisiae deletion strains, locus YPR167C, strain met16, stronger effect = lower value",0.887 (active)
same,normalized growth,"S. cerevisiae deletion strains, strain wtn01, stronger effect = lower value",0.854 (active)
same,normalized growth,"S. cerevisiae strains, strain wild type, stronger effect = lower value",0.93
